PubChem BioAssay (Tox21)
Results filed as inconclusive are left out. Where a structure was tested more than once in an assay, its records may differ in their call. Activity calls are given as the source filed them. Unless noted, calls follow the shape of the dose curve; as a rule, active = well fitted curve in the direction sought with a large enough effect in the repeat runs; inconclusive = weak or mixed curves; inactive = no such curve, though single readings can be large; an effect the other way counts as inactive or inconclusive.

What was measured:
[1] = target: Acetylcholinesterase (Homo sapiens) (UniProt P22303); assay: Acetylcholinesterase (AChE) small molecule antagonists: colormetric cell-based qHTS assay (AID 1347395; calls by dose curve; also: nearly all actives have a fitted effect of over 30% in size; also: potency is read from the fitted curve at half-maximal effect)
Outline: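 SH-SY5Y cells; cpd 30 min 37 C; + DTNB/acetylthiocholine, 90 min 37 C; colorimetric thiocholine read; qHTS.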

[2] = target: Acetylcholinesterase (Homo sapiens) (UniProt P22303); assay: Acetylcholinesterase (AChE) small molecule antagonists: enzyme-based qHTS assay (AID 1347397; calls by dose curve; also: nearly all actives have a fitted effect of over 55% in size); settings: Potency: AChE enzyme activity inhibition; outcome: AChE enzyme activity inhibition
Outline: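 Colorimetric DTNB readout of acetylthiocholine hydrolysis, 10 min at room temperature, after 30 min room-temperature exposure of 50 mU/mL recombinant human enzyme to compound; DMSO vehicle control.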

[3] = qHTS assay for small molecules that induce genotoxicity in human embryonic kidney cells expressing luciferase-tagged ATAD5 (AID 651632); also: nearly all actives have a fitted effect of over 15% in size
Outline: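 Test compounds were delivered by pin tool onto HEK293T reporter cells (2,000/well) expressing ATAD5 fused to luciferase. After 16 hr at 37C, 5% CO2, Amplite was added for 30 min at room temperature and luminescence was measured.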

[4] = qHTS assay for small molecule agonists of the p53 signaling pathway - cell viability (AID 651633; calls by dose curve; also: nearly all actives have a fitted effect of over 30% in size; also: potency is read from the fitted curve at half-maximal effect)
Outline: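 Viability counter-read: CellTiter-Glo luminescence (30 min, room temperature) in the same p53RE-bla plates. These plates had been exposed to compounds for 16 h at 37 C.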

[5] = qHTS assay for small molecules that induce genotoxicity in human embryonic kidney cells expressing luciferase-tagged ATAD5 - cell viability (AID 651634; calls by dose curve; also: nearly all actives have a fitted effect of over 25% in size; also: potency is read from the fitted curve at half-maximal effect)
Outline: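 Quantitative high-throughput format. HEK293T cells expressing ATAD5 fused to luciferase were plated at 2,000 cells/well and treated 15.5 hr with compound versus DMSO. Viability was determined by fluorescent live-cell protease substrate, 30 min at 37C.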

[6] = qHTS assay for small molecule disruptors of the mitochondrial membrane potential - cell viability (AID 720634; calls by dose curve;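 also: human HepG2 liver cancer cells; series mostly up to about 83 µM; nearly all actives have a fitted effect of over 20% in size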)
Outline: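 Same-well counter-screen: following the MMP dye addition, CellTiter-Glo was added to 1 hr compound-treated HepG2 cells and luminescence read after 30 min at room temperature.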

[7] = qHTS assay to test for compound auto fluorescence at 590 nm (red) in HepG2 cells (AID 720674)
Outline: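 Red autofluorescence (Ex/Em 540/590 nm, Rose Bengal sodium equivalents) was measured in HepG2 cells, 2,000 per well in MEM plus 10% FBS, plated overnight at 37 C. Readings were taken 1 hr after adding 23 nL compound or DMSO, at 37 C and 5% CO2.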

[8] = qHTS assay to test for compound auto fluorescence at 460 nm (blue) in HEK293 cells (AID 720678)
Outline: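 Triamterene serves as the blue fluorophore standard. Compound signal at 405/460 nm is read in HEK293 wells (2,000 cells, 10% dialyzed FBS) after overnight treatment at 37C.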

[9] = qHTS assay to test for compound auto fluorescence at 590 nm (red) in HEK293 cells (AID 720679)
Outline: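 We plated HEK293 cells in 10% dialyzed FBS medium, let them adhere for 4-5 hr, then added 23 nL compound. Overnight at 37C and 5% CO2 preceded fluorescence measurement at 540/590nm.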

[10] = qHTS assay to test for compound auto fluorescence at 535 nm (green) in HEK293 cells (AID 720680)
[11] = qHTS assay to test for compound auto fluorescence at 535 nm (green) in HEK293 cell free culture (AID 720682)
Outline: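 Cell-free medium (DMEM, 10% FBS) receives compound or DMSO by pintool. Plate read directly at Ex 485/Em 535 nm. Signal converted to fluorescein equivalency.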

[12] = qHTS assay to test for compound auto fluorescence at 590 nm (red) in HEK293 cell free culture (AID 720683)
Outline: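 Red-channel autofluorescence of compounds in culture medium (DMEM, 10% FBS), no cells, measured at 540/590 nm. Rose Bengal sodium is the reference fluorophore for equivalence.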

[13] = qHTS assay to test for compound auto fluorescence at 590 nm (red) in HepG2 cell free culture (AID 720684)
Outline: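 Cell-free; medium MEM + 10% FBS; compound or DMSO added by pintool; read Ex 540/Em 590 nm; Rose Bengal sodium as red reference fluorophore.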

[14] = qHTS assay to test for compound auto fluorescence at 460 nm (blue) in HepG2 cell free culture (AID 720685)
Outline: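 Cell-free plates of MEM plus 10% FBS received 23 nL compound or DMSO vehicle; blue-channel (405/460 nm) intensity scored against triamterene as reference fluorophore.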

[15] = qHTS assay to test for compound auto fluorescence at 460 nm (blue) in HepG2 cells (AID 720687)
Outline: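 Blue-channel autofluorescence (Ex/Em 405/460 nm, triamterene-equivalent) was measured after 1 hr compound exposure at 37 C, 5% CO2. Cells were HepG2, plated overnight at 37 C in MEM plus 10% FBS.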

[16] = qHTS assay to identify small molecule antagonists of the estrogen receptor alpha (ER-alpha) signaling pathway using the BG1 cell line - cell viability counter screen (AID 743081);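 also: compound given together with 17beta-estradiol as the ER stimulus; nearly all actives have a fitted effect of over 45% in size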; also: potency is read from the fitted curve at half-maximal effect
Aromatase (Homo sapiens) = Aromatase (Homo sapiens) (UniProt P11511); assay: qHTS assay to identify aromatase inhibitors (AID 743083); also: series mostly up to about 70 µM; nearly all actives have a fitted effect of over 55% in size
[17] = qHTS assay to identify aromatase inhibitors - cell viability counter screen (AID 743084);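 also: cells stimulated with testosterone during compound exposure; nearly all actives have a fitted effect of over 55% in size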
[18] = target: Aryl hydrocarbon receptor (Homo sapiens) (UniProt P35869); assay: qHTS assay to identify small molecule that activate the aryl hydrocarbon receptor (AhR) signaling pathway (AID 743085); also: nearly all actives have a fitted effect of over 15% in size; also: potency is read from the fitted curve at half-maximal effect
Outline: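 Luminescence read-out: ONE-Glo reagent, 30 min at room temperature, in HG2L7.5c1 HepG2 reporter cells treated 24 h at 37C. Viability was measured beforehand by CellTiter-Fluor fluorescence after 30 min at 37C.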

[19] = target: Acetylcholinesterase (Homo sapiens) (UniProt P22303); assay: Acetylcholinesterase (AChE) small molecule antagonists: fluorescence cell-based qHTS assay (AID 1347398; calls by dose curve; also: nearly all actives have a fitted effect of over 50% in size); settings: Potency: AChE activity; outcome: AChE activity
Outline: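 Cellular AChE activity read as thiocholine from acetylthiocholine hydrolysis, detected by Thiolite Green fluorescence at 490/520 nm after 40 min at room temperature. Compounds were pre-incubated 30 min at 37 C on adherent SH-SY5Y cells.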
% is scaled to controls: 0 for no effect and ±100 for the full control effect.

Chain of Aryl hydrocarbon receptor (Homo sapiens) (P35869 whole entry, looked up): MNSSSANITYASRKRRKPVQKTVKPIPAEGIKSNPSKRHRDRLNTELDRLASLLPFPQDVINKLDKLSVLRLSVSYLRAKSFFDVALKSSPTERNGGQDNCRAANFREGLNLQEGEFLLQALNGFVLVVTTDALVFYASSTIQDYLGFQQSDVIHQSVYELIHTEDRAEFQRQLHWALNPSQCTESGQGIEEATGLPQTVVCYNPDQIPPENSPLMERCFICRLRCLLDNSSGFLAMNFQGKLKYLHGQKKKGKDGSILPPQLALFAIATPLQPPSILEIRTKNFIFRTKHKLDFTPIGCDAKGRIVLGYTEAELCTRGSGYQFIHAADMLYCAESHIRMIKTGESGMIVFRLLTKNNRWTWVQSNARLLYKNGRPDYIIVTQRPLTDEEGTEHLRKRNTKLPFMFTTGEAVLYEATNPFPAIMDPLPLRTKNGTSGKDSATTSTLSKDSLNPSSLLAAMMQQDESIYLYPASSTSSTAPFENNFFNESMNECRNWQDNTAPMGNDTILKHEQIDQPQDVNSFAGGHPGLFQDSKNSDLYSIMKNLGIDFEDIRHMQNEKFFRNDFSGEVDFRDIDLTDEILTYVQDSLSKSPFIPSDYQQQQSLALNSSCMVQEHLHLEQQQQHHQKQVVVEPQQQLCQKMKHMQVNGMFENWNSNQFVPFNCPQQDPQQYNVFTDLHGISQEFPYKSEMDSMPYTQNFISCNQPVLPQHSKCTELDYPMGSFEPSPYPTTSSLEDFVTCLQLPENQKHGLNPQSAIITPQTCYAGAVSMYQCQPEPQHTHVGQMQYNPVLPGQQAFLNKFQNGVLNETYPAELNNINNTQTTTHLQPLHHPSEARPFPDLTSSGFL
Chain of Acetylcholinesterase (Homo sapiens) (P22303 whole entry, looked up): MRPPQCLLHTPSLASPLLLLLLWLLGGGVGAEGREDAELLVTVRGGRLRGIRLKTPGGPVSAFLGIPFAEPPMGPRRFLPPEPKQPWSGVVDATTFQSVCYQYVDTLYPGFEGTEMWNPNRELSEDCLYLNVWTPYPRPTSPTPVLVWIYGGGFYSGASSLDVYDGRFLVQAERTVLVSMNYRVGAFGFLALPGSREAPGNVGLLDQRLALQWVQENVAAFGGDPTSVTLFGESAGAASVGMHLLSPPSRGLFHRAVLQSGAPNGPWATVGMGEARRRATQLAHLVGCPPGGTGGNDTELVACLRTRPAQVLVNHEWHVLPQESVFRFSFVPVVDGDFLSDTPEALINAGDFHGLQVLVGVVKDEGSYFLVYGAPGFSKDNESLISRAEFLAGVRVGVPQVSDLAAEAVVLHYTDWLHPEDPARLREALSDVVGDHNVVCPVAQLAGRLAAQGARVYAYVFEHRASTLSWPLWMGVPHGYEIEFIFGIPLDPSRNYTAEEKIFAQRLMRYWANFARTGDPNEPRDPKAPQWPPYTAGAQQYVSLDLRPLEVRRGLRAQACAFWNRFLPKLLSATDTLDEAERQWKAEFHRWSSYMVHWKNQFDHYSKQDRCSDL
Chain of Aromatase (Homo sapiens) (P11511 whole entry, looked up): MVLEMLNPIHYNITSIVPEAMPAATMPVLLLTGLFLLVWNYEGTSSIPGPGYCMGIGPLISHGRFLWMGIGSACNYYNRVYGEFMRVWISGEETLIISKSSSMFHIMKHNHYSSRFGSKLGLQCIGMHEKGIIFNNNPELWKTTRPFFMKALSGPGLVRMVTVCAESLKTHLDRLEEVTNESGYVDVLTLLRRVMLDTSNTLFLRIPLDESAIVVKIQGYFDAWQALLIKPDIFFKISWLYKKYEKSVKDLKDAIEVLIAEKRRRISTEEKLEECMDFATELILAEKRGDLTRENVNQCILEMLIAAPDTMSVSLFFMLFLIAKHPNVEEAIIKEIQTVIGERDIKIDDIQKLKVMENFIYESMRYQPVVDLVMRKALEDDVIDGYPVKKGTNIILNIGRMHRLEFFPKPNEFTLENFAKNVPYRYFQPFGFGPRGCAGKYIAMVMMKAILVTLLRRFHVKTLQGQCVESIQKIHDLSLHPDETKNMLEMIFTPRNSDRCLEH

CC(C)(C)NCC(O)c1ccc(O)c(CO)c1 (configuration not stated)
inactive: Potency [1] | Potency [2]

O=C1Nc2ccc(Cl)cc2C(c2ccccc2Cl)=NC1O (configuration not stated)
inactive: Potency [3] | Potency [4] | Potency [5] | Potency [6] | outcome [7] | Potency [8] | outcome [9] | Potency [10] | Potency [11] | outcome [12] | outcome [13] | Potency [14] | Potency [15] | Potency [16] | Potency (Aromatase (Homo sapiens)) | Potency [17] | Potency [18]

CO[Si](CCCn1c(=O)n(CCC[Si](OC)(OC)OC)c(=O)n(CCC[Si](OC)(OC)OC)c1=O)(OC)OC
inactive: Potency [1] | Potency [2]

COC(=O)C1=C(C)NC(C)=C(C(=O)OCCN(C)Cc2ccccc2)C1c1cccc([N+](=O)[O-])c1 (configuration not stated)
inactive: Potency [1] | Potency [2]

C=CC[C@]1(O)CC[C@H]2[C@@H]3CCC4=CCCC[C@@H]4[C@H]3CC[C@@]21C
inactive: Potency [3] | Potency [4] | Potency [5] | Potency [6] | outcome [7] | Potency [8] | outcome [9] | Potency [10] | Potency [11] | outcome [12] | outcome [13] | Potency [14] | Potency [15] | Potency [16] | Potency [17] | Potency [18]

CC(=O)O[C@H]1C[C@H](O[C@H]2[C@@H](O)C[C@H](O[C@H]3[C@@H](O)C[C@H](O[C@H]4CC[C@@]5(C)[C@H](CC[C@@H]6[C@@H]5C[C@@H](O)[C@]5(C)[C@@H](C7=CC(=O)OC7)CC[C@]65O)C4)O[C@@H]3C)O[C@@H]2C)O[C@H](C)[C@H]1O[C@@H]1O[C@H](CO)[C@@H](O)[C@H](O)[C@H]1O
active: Potency [4] 0.133 µM | Potency [5] 0.168 µM
inactive: Potency [3] | Potency [6] | outcome [7] | Potency [8] | outcome [9] | Potency [10] | Potency [11] | outcome [12] | outcome [13] | Potency [14] | Potency [15] | Potency [16] | Potency (Aromatase (Homo sapiens)) | Potency [17]

C[C@H]1CC[C@]2(NC1)O[C@H]1C[C@H]3[C@@H]4CC[C@H]5C[C@@H](O)CC[C@]5(C)[C@H]4CC[C@]3(C)[C@H]1[C@@H]2C
inactive: Potency [3] | Potency [4] | Potency [5] | outcome [7] | Potency [8] | outcome [9] | Potency [10] | Potency [11] | outcome [12] | Potency [14] | Potency [15] | Potency [16] | Potency (Aromatase (Homo sapiens)) | Potency [17] | Potency [18]

F/C(COc1ccc2c(c1)[nH]c1ccccc12)=C1/CN2CCC1CC2
inactive: Potency [3] | Potency [4] | Potency [5] | Potency [6] | outcome [7] | Potency [8] | outcome [9] | Potency [10] | Potency [11] | outcome [12] | Potency [14] | Potency [15]
active: Potency [18] 10.6 µM

C[C@@H]([C@H](O)c1ccccc1)N(C)C
inactive: Potency [3] | Potency [4] | Potency [5] | Potency [6] | outcome [7] | Potency [8] | outcome [9] | Potency [10] | Potency [11] | outcome [12] | outcome [13] | Potency [14] | Potency [15] | Potency [16] | Potency (Aromatase (Homo sapiens)) | Potency [17]

CCCCCCC(O)CCCCCCCCCCC(=O)O (configuration not stated)
inactive: Potency [1] | Potency [2] | Potency [19]

C=CCN1CC[C@]23c4c5ccc(O)c4O[C@H]2[C@@H](O)C=C[C@H]3[C@H]1C5
inactive: Potency [3] | Potency [4] | Potency [5] | Potency [6] | outcome [7] | Potency [8] | outcome [9] | Potency [10] | Potency [11] | outcome [12] | outcome [13] | Potency [14] | Potency [15] | Potency [16] | Potency (Aromatase (Homo sapiens)) | Potency [17] | Potency [18]

Cc1nnc2n1-c1ccc(Cl)cc1C(c1ccccc1Cl)=NC2
inactive: Potency [4] | Potency [6] | outcome [7] | Potency [8] | outcome [9] | Potency [10] | Potency [11] | outcome [12] | Potency [14] | Potency [15] | Potency [16] | Potency (Aromatase (Homo sapiens)) | Potency [17]

NCCNCCNCCNCCN
inactive: activity, negative = inhibition [1] 4.34% [at 10.5 µM] | Potency [2] | activity change, negative = inhibition [19] 0.135% [at 10.5 µM]
active: Potency [1] 79.3 µM

O=[N+]([O-])c1cc(I)c(O)c(I)c1
active: Potency [4] 3.76 µM | Potency [5] 23.7 µM | Potency [16] 10.6 µM
inactive: Potency [3] | outcome [7] | Potency [8] | outcome [9] | Potency [10] | Potency [11] | outcome [12] | outcome [13] | Potency [14] | Potency [15] | Potency (Aromatase (Homo sapiens)) | Potency [17]

C[C@@H](Cc1ccccc1)NCCC(c1ccccc1)c1ccccc1
inactive: Potency [3] | Potency [4] | Potency [5] | Potency [6] | outcome [7] | Potency [8] | Potency [10] | Potency [11] | outcome [12] | outcome [13] | Potency [14] | Potency [15] | Potency (Aromatase (Homo sapiens)) | Potency [17] | Potency [18]

Clc1ccc2c(c1)C(N1CCNCC1)=Nc1ccccc1O2
inactive: Potency [1] | Potency [2]

OC[C@@H](O)[C@H]1O[C@@H]2O[C@@H](C(Cl)(Cl)Cl)O[C@@H]2[C@H]1O
inactive: Potency [3] | Potency [5] | Potency [6] | outcome [7] | Potency [8] | outcome [9] | Potency [10] | Potency [11] | outcome [12] | outcome [13] | Potency [14] | Potency [15] | Potency [16] | Potency (Aromatase (Homo sapiens)) | Potency [17] | Potency [18]

O=C(CS(=O)C(c1ccccc1)c1ccccc1)NO (configuration not stated)
inactive: Potency [3] | Potency [4] | Potency [5] | Potency [6] | outcome [7] | Potency [8] | outcome [9] | Potency [10] | Potency [11] | outcome [12] | outcome [13] | Potency [14] | Potency [15] | Potency [16] | Potency (Aromatase (Homo sapiens)) | Potency [17] | Potency [18]

C/C(=C\c1csc(C)n1)[C@@H]1C[C@@H]2O[C@]2(C)CCC[C@H](C)[C@H](O)[C@@H](C)C(=O)C(C)(C)[C@@H](O)CC(=O)O1
inactive: Potency [3] | Potency [4] | Potency [6] | outcome [7] | Potency [8] | outcome [9] | Potency [10] | Potency [11] | outcome [12] | outcome [13] | Potency [14] | Potency [15] | Potency [16] | Potency (Aromatase (Homo sapiens)) | Potency [17] | Potency [18]
